Laboratory results taken from PubChem BioAssay.
Calls of active or inactive are those of the source.

Key:
[1] = small molecules captured by biotinylated probe aFSTL3 – biochemical, small-molecule microarray, fluorescence 635/667, stem cell growth factor project, primary screen (AID 1064); details: higher = more signal;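 note: measures binding of the biotinylated anti-FSTL3 antibody to printed compounds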
[2] = binders from COS7 lysate, DM2A8 probe, primary screen, torsin A project, cell lysate, small-molecule microarray, fluorescence 635/667 (AID 1065); details: higher = more signal, COS7 lysate expressing mutant human TOR1A
[3] = small molecules captured by biotinylated probe aFGF2 – biochemical, small-molecule microarray, fluorescence 635/667, stem cell growth factor project, primary screen (AID 1067); details: higher = more signal;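 note: measures binding of biotinylated aFGF2 protein to printed compounds on slides; z-score merges feature fluorescence and signal-to-noise across triplicate slides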
[4] = small molecules captured by biotinylated probe aFGF10 – biochemical, small-molecule microarray, fluorescence 635/667, stem cell growth factor project, primary screen (AID 1071); details: higher = more signal;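 note: score merges 667 nm spot intensity and signal to noise from triplicate slides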
[5] = biological target: Neurogenic locus notch homolog protein 2 (Homo sapiens) (UniProt Q04721); assay: small molecules binding Notch2 protein – biochemical, small-molecule microarray, 635 nm fluorescence, stem cell growth factors, primary screen (AID 1073); details: higher = more signal
[6] = biological target: Pro-neuregulin-1, membrane-bound isoform (Homo sapiens) (UniProt Q02297); assay: small molecules binding neuregulin-1 protein – biochemical, small-molecule microarray, fluorescence 635/667, psychiatric disease protein project, primary screen (AID 1075); details: NRG1 binding, 635 nm fluorescence, higher = more signal;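 note: score combines 667 nm spot fluorescence with signal to noise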
[7] = system: Neuregulin-1 EGF-like domain; assay: small molecules binding NRG1 EGF domain – biochemical, small-molecule microarray, 635 nm fluorescence, primary screen (AID 1081); details: higher = more signal;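 note: binding of the protein to compounds printed on small-molecule microarray slides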
[8] = FRG1 expression reporter modulators in myotubes – cell-based, C2C12 myotubes, firefly/Renilla luciferase, luminescence, FRG1 inhibition for FSHD, primary screen (AID 1084); details: FRG1 promoter luciferase, higher = more signal, called active from +8 up or from −8 down
[9] = small molecules captured by biotinylated probe aFST – biochemical, small-molecule microarray, fluorescence 635/667, stem cell growth factor project, primary screen (AID 1086); details: higher = more signal;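 note: score merges 667 nm fluorescence with signal-to-noise of each printed compound spot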
[10] = binders of probe aHhip on microarray, primary screen, stem cell growth factor project, biochemical, small-molecule microarray, fluorescence 635/667 (AID 1087); details: higher = more signal;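 note: score merges spot fluorescence at 667nm with spot signal to noise ratio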
[11] = system: PRMT1 (protein arginine N-methyltransferase 1); assay: small molecules binding arginine methyltransferase PRMT1 – biochemical, small-molecule microarray, 635 nm fluorescence, primary screen (AID 1088); details: higher = more signal;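 note: binding of Prmt1 protein to compounds spotted on small-molecule microarray slides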
[12] = growth effects on S. cerevisiae YJM789 – YJM789 clinical isolate, OD600, 24 h, basal, primary screen (AID 1089); details: higher = more signal, called active from +8 up or from −8 down;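 note: growth of clinical yeast isolate S. cerevisiae YJM 789 seeded 1000 cells per well; test concentration not given here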
[13] = S. pombe growth modifiers, basal conditions – strain 972, OD600, 24 h, no modulator, primary screen (AID 1090);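 note: basal condition with compound alone and no growth modifier present; test concentration not given here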; details: S. pombe 972 growth, higher = more signal, called active from +8 up or from −8 down
[14] = budding yeast growth modifiers under rapamycin – strain BY4716, OD600, 96 h, primary screen (AID 1091); note: test concentration not given here; details: S. cerevisiae BY4716 + rapamycin, higher = more signal, called active from +8 up or from −8 down
[15] = biological target: Torsin-1A-interacting protein 2 (Homo sapiens) (UniProt Q8NFQ8); assay: small molecules binding lysate-expressed LULL1 – cell lysate, human LULL1 lysate, 635/667 nm fluorescence, primary screen (AID 1092); details: small-molecule microarray, hLULL1 lysate binding, 635 nm fluorescence; higher = more signal;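 note: probe is lysate of COS7 cells overexpressing human LULL1; score merges per-feature 667 nm fluorescence with signal-to-noise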
[16] = optical density change of DRC41 E. coli – strain DRC41, OD650, 24 h, E. coli filamentation project, primary screen (AID 1093);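 note: MC1000 strain lacking acrAB efflux and sulA so SOS filamentation is blocked; test concentration not given here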; details: E. coli DRC41 growth, higher = more signal, called active from +8 up or from −8 down
[17] = probe aLefty2 binding to arrayed compounds – biochemical, biotinylated probe, 635/667 nm fluorescence, primary screen (AID 1094); details: small-molecule microarray, higher = more signal;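 note: score merges spot fluorescence near 667 nm with spot signal-to-noise ratio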
[18] = system: Noggin (protein binding on small-molecule microarray); assay: small molecules binding Noggin protein – biochemical, 635/667 nm fluorescence, primary screen (AID 1095); details: 635 nm fluorescence, higher = more signal;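 note: score merges 667 nm feature fluorescence with signal to noise over triplicate slides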
[19] = biological target: Neurogenic locus notch homolog protein 3 (Homo sapiens) (UniProt Q9UM47); assay: small molecules binding NOTCH3 protein – biochemical, 635/667 nm fluorescence, primary screen (AID 1096); details: small-molecule microarray, 635 nm fluorescence, higher = more signal
[20] = probe aEGFR binding to arrayed compounds – biochemical, biotinylated probe, 635/667 nm fluorescence, primary screen (AID 1097); details: small-molecule microarray, higher = more signal;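 note: probe is a biotinylated anti-EGFR antibody binding compounds printed on slides; score combines fluorescence near 667 nm and signal to noise of each spot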

Sequence of Pro-neuregulin-1, membrane-bound isoform (Homo sapiens) (Q02297 whole entry, looked up, the tested form may be a part, canonical isoform): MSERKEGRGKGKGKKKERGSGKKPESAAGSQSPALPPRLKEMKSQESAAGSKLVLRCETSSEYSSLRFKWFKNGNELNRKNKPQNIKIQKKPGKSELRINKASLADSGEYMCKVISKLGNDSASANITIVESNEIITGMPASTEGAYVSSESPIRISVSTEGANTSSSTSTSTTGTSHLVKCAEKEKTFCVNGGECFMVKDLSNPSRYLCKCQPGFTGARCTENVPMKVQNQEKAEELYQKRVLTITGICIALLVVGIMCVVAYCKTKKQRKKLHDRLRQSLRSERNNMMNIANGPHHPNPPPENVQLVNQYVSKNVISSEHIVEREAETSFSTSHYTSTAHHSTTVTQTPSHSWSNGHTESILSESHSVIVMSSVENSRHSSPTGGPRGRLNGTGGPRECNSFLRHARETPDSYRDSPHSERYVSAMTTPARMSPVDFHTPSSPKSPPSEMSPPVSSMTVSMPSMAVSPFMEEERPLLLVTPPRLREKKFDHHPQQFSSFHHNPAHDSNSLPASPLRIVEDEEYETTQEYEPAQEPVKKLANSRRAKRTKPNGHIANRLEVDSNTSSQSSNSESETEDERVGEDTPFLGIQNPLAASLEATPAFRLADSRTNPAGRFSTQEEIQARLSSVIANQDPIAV
Sequence of Neurogenic locus notch homolog protein 3 (Homo sapiens) (Q9UM47 whole entry, looked up): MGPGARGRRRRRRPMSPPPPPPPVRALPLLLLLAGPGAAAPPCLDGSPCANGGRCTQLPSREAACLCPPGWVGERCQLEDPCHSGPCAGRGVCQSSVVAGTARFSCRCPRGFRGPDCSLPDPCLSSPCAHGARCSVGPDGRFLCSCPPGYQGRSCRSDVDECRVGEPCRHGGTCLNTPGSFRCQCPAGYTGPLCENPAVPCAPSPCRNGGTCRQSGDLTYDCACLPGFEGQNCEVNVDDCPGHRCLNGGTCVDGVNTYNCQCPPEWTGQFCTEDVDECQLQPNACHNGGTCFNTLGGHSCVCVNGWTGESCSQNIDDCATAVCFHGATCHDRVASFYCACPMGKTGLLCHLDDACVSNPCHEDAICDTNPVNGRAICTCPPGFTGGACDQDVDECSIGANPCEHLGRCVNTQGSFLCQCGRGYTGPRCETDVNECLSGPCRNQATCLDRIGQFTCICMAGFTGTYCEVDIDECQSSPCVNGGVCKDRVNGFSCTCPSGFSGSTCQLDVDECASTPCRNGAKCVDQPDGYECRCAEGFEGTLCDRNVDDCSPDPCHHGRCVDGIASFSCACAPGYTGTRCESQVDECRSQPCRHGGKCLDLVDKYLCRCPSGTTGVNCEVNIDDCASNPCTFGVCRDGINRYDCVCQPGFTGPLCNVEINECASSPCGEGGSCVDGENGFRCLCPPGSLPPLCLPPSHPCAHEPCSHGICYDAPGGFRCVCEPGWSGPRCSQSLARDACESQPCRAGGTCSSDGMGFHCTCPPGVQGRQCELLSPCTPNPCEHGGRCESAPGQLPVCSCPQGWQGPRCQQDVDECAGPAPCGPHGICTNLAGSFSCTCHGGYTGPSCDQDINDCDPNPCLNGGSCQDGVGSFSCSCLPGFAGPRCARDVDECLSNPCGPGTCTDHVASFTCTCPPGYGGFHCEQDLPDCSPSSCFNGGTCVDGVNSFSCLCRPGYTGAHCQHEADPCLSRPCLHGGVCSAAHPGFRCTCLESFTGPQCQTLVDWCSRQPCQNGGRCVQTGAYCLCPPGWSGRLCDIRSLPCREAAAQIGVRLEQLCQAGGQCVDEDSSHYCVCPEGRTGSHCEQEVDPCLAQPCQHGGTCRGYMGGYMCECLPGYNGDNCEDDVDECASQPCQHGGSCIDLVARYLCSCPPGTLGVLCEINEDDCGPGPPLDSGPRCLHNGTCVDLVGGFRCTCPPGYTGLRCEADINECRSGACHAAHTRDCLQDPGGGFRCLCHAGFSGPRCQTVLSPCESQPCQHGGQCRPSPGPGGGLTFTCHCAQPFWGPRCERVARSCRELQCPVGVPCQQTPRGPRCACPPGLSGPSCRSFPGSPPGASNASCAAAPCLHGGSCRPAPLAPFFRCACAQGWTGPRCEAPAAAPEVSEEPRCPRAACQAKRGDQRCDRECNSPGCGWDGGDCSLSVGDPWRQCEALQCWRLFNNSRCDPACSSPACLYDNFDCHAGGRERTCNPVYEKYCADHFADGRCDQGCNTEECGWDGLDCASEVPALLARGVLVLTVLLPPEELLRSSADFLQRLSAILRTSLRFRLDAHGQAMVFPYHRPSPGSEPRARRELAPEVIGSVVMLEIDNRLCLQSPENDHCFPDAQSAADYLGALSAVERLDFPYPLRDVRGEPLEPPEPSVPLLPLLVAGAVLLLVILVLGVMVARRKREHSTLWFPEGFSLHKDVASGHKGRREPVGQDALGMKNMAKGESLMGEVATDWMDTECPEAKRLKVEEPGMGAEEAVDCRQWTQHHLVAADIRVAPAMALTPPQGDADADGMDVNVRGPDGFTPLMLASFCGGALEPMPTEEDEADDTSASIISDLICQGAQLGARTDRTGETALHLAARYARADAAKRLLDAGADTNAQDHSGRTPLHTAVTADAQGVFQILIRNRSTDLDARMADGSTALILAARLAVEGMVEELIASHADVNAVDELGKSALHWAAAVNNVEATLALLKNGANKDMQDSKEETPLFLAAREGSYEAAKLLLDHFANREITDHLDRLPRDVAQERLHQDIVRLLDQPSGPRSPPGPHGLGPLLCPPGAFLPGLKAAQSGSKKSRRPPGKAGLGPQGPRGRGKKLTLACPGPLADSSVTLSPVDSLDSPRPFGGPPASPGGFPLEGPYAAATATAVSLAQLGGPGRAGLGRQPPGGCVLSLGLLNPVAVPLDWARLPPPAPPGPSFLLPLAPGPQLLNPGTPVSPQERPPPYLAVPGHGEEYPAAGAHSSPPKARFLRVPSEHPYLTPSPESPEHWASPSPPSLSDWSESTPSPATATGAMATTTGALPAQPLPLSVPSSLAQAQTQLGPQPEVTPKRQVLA
Sequence of Torsin-1A-interacting protein 2 (Homo sapiens) (Q8NFQ8 whole entry, looked up): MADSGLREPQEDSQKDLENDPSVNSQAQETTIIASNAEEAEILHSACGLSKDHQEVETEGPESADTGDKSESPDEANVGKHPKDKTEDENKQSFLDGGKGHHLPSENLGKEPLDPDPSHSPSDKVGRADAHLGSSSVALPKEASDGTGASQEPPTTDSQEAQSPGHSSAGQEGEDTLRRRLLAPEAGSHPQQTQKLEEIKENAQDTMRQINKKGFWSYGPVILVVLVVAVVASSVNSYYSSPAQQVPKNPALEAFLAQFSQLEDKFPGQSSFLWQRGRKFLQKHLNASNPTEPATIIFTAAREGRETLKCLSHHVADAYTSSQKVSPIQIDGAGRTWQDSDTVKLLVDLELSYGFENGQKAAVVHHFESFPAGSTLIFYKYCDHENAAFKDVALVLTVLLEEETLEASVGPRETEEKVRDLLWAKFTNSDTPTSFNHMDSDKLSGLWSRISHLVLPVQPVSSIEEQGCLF

Structure (SMILES)	composite z-score [1]	composite z-score [2]	composite z-score [3]	composite z-score [4]	composite z-score [5]	composite z-score [6]	composite z-score [7]	z-score [8]	composite z-score [9]	composite z-score [10]	composite z-score [11]	z-score [12]	z-score [13]	z-score [14]	composite z-score [15]	z-score [16]	composite z-score [17]	composite z-score [18]	composite z-score [19]	composite z-score [20]
CN(C)C(=O)[C@]1(Cc2ccccc2N=[N+]=[N-])N=C(c2ccc(OCCCO)cc2)O[C@@H]1c1ccccc1	0.127	0.227	0.0901	0.071	1.31	1.78	1.13	-2.65 (inactive)	0.627	-0.374	1.39	-0.958 (inactive)	-2.29 (inactive)	-0.195 (inactive)	3.02	0.677 (inactive)	0.149	1.21	0.905	-0.0512
COc1ccc(C(O)C2C=CC3C(=O)N(c4ccccc4)C(=O)C3N2Nc2ccc(C(C)C)cc2)cc1OCc1ccccc1 (stereo not given)	0.838	0.369	0.227	1.08	1.61	1.26	1.1	-1.44 (inactive)	1.62	-0.168	1.61	0.345 (inactive)	0.309 (inactive)	-0.707 (inactive)	2.97	-3.72 (inactive)	0.308	0.112	1.03	0.339
C=CCNC(=O)[C@H]1[C@@H]2C(=O)O[C@@H](c3ccccc3)[C@@H](c3ccccc3)N2[C@@H](c2ccc(OCCO)cc2)[C@]12C(=O)N(C(=O)OCCOC)c1ccccc12	-0.268	0.847	0.0732	0.591	1.45	1.53	1.38	-2.56 (inactive)	0.854	0.251	1.54	2.07 (inactive)	0.0313 (inactive)	4.62 (inactive)	3.07	0.909 (inactive)	0.0316	1.09	1.04	0.107
COCCOC(=O)N1C(=O)[C@@]2(c3cc(C#CCCO)ccc31)[C@H](C(=O)Nc1nc3ccccc3s1)[C@H]1C(=O)O[C@H](c3ccccc3)[C@H](c3ccccc3)N1[C@@H]2c1ccc(OCCO)cc1	-0.221	0.787	-0.0824	0.871	1.19	0.991	1.07	1.2 (inactive)	0.464	0.0176	1.54	1.58 (inactive)	1.09 (inactive)	2.02 (inactive)	1.89	0.176 (inactive)	0.0444	0.874	1.1	0.0848
COC(=O)c1c(CC[C@@H](CO)NC(=O)N[C@@H](C)Cn2cc(C3(O)CCCCC3)nn2)oc(C(C)=O)c1C(=O)OC	-0.548	1.14	-0.0512	1.01	1.25	0.518	1.3	1.2 (inactive)	0.817	-0.184	1.54	0.34 (inactive)	-0.261 (inactive)	0.107 (inactive)	1.16	-0.338 (inactive)	0.0621	1.16	1.05	0.173
C=CCC(OC(C)=O)[C@@H]1[C@@H](N(Cc2cccc3ccccc23)C(=O)c2ccc(-c3ccccc3)cc2)c2cc(OCCCO)ccc2N1C(=O)Cc1ccc(OC)cc1 (stereo not given in full)	-0.184	0.419	-0.061	0.151	-0.131	0.0521	0.138	0.61 (inactive)	-0.0107	-0.0618	0.341	-0.715 (inactive)	-0.445 (inactive)	-1.03 (inactive)	0.792	0.457 (inactive)	-0.0491	0.0231	0.0343	-0.0415
COc1ccc(C(O)C2C=CC3C(=O)NC(=O)C3N2Nc2ccccn2)c2ccccc12 (stereo not given)	-0.37	0.184	0.0467	0.246	0.388	1	0.741	0.87 (inactive)	0.119	-0.0994	-0.385	-0.327 (inactive)	-0.0861 (inactive)	0.188 (inactive)	1.02	-0.794 (inactive)	-0.132	-0.127	0.223	-0.107
O=C1OCCC/C=C\[C@H]2OC34C=CCN(Cc5ccccc5)C(=O)[C@H]3N(CCCCCCO)C(=O)[C@@H]4C12 (stereo not given in full)	1.26	1.37	-0.0956	-0.437	-0.793	1.31	1.31	0.247 (inactive)	-0.467	-0.0003	-0.197	0.464 (inactive)	-0.431 (inactive)	0.0977 (inactive)	2.24	0.991 (inactive)	0.0359	-2.14	-0.927	-0.237
O=C1c2ccccc2[C@](Cc2ccccc2I)(C(=O)NC2CC2)[C@H](c2ccc(CO)cc2)N1Cc1ccccc1	0.16	-0.211	-0.0335	0.483	0.543	0.458	0.774	-3.11 (inactive)	-0.364	-0.0994	0.735	-0.835 (inactive)	-0.388 (inactive)	-1.15 (inactive)	2.86	0.192 (inactive)	-0.0741	0.133	0.566	-0.0681
COCCOC(=O)N1C(=O)[C@@]2(c3cc(C#CCCO)ccc31)[C@H](c1ccc(OCCO)cc1)N1[C@H](c3ccccc3)[C@H](c3ccccc3)OC(=O)[C@H]1[C@@H]2C(=O)N1CCN(c2ncccn2)CC1	-0.204	-0.0161	-0.0972	0.281	1.33	0.317	1.23	-0.37 (inactive)	0.658	0.0274	1.55	-0.01 (inactive)	0.342 (inactive)	2.94 (inactive)	2.42	-0.0542 (inactive)	-0.123	1.23	1.06	-0.0066
